Reference: PMC8769072, “Proteome‐scale mapping of binding sites in the unstructured regions of the human proteome” (Molecular Systems Biology, 2022)

Chain of YAP1 169-207, P46937 (P46937 169-207): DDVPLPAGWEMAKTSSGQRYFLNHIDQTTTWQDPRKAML
Chain of VASP 1-114, P50552 (P50552 1-114): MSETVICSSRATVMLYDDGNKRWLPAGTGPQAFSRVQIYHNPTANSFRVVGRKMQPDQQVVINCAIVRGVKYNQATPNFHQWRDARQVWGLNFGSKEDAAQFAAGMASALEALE
Chain of USP7 53-206, Q93009 (Q93009 53-206): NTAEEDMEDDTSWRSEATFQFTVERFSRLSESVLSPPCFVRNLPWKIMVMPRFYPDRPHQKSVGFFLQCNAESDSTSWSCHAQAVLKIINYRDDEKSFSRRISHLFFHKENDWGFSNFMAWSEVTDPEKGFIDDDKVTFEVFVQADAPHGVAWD

How did the “selected by phage display” value (YAP1 169-207, P46937) turn out when TGTPQESLPTYTQTLR [STPG3, Q8N7X2] was run?
Its value is “confidence 3 (active)”.

How did the “selected by phage display” value (USP7 53-206, Q93009) turn out when SQVTGMSLQIPSSSTG [MAMLD1, Q13495] was run?
Its value is “confidence 3 (active)”.

ASSSSPSLSGTSYSFS [IPCEF1, Q8WWN9] was tested. Which “selected by phage display” value (USP7 53-206, Q93009) did it give?
Its value is “confidence 4 (active)”.

How did the “selected by phage display” value (USP7 53-206, Q93009) turn out when ASSSLTVTDSTLWSQS [MAGEA8, P43361] was run?
Its value is “confidence 3 (active)”.

With TVDANGVVSLVGGPSV [SCN1A, P35498] as the binder, how does the “selected by phage display” value (USP7 53-206, Q93009) read?
Its value is “confidence 3 (active)”.

For LPPYPEHLTSPLSPAQ [ZNF783, Q6ZMS7], which “selected by phage display” value (YAP1 169-207, P46937) is on record?
Its value is “confidence 2 (active)”.

For ARTVLWNPEDLIPLPI [ZC3H4, Q9UPT8], which “selected by phage display” value (WDR5 21-334, P61964) is on record?
The value was “confidence 2 (active)”.

For LWPDPPHFLYWSGFLG [PAX1, P15863], which “selected by phage display” value (VASP 1-114, P50552) is on record?
The value was “confidence 2 (active)”.

For FPPPPPETELPLPPIE [RAPH1, Q70E73], which “selected by phage display” value (VASP 1-114, P50552) is on record?
Its value is “confidence 3 (active)”.

With EAFPPPPHFSFPAPLS [SBNO2, Q9Y2G9] as the binder, how does the “selected by phage display” value (VASP 1-114, P50552) read?
Its value is “confidence 2 (active)”.

EFPPPPPDVLQTSVDV [XIRP2, A4UGR9] was tested. Which “selected by phage display” value (VASP 1-114, P50552) did it give?
The value was “confidence 4 (active)”.

How did the “selected by phage display” value (VASP 1-114, P50552) turn out when LLNFPPPLPALYELWE [LBR, Q14739] was run?
Its value is “confidence 2 (active)”.

How did the “selected by phage display” value (USP7 53-206, Q93009) turn out when VPANGEMSSSHSAQSM [TP73, O15350] was run?
Its value is “confidence 3 (active)”.

HEVVLRTAAPPDYTLA [NLGN1, Q8N2Q7] was tested. Which “selected by phage display” value (YAP1 169-207, P46937) did it give?
Its value is “confidence 3 (active)”.

For HPPTYVQNVVPQNTPM [ARID2, Q68CP9], which “selected by phage display” value (YAP1 169-207, P46937) is on record?
The value was “confidence 2 (active)”.

Which “selected by phage display” value (YAP1 169-207, P46937) does the source give for SSATLPPPYQLINVPP [GAB1, Q13480] here?
The value was “confidence 4 (active)”.

How did the “selected by phage display” value (VASP 1-114, P50552) turn out when MAWPKLPAPWLLLATW [ILDR1, Q86SU0] was run?
Its value is “confidence 2 (active)”.

Which “selected by phage display” value (USP7 53-206, Q93009) does the source give for ALSDSPSNSSYVETPR [TUBGCP5, Q96RT8] here?
Its value is “confidence 3 (active)”.

How did the “selected by phage display” value (YAP1 169-207, P46937) turn out when TEVYGEFYPVPPPYSV was run?
The value was “confidence 4 (active)”.

How did the “selected by phage display” value (USP7 53-206, Q93009) turn out when PGSNSTGSEVASMSSQ [ISL1, P61371] was run?
The value was “confidence 3 (active)”.

For PSAMLPIYPAIDIDAQ [ANKRD17, O75179], which “selected by phage display” value (YAP1 169-207, P46937) is on record?
Its value is “confidence 2 (active)”.

Which “selected by phage display” value (YAP1 169-207, P46937) does the source give for YTREGEPLPPPYSLRE [TPSG1, Q9NRR2] here?
Its value is “confidence 3 (active)”.

For SARSTPLTVDRSPDSS [PDZRN4, Q6ZMN7], which “selected by phage display” value (WDR5 21-334, P61964) is on record?
Its value is “confidence 2 (active)”.

PAKIETDYWPAPPSLA [DMTN, Q08495] was tested. Which “selected by phage display” value (VASP 1-114, P50552) did it give?
The value was “confidence 2 (active)”.

Which “selected by phage display” value (USP7 53-206, Q93009) does the source give for GSSGSQEQLVSIASSS [PER3, P56645] here?
Its value is “confidence 3 (active)”.

Which “selected by phage display” value (YAP1 169-207, P46937) does the source give for PPAYEDVVHRPGTPPP [WBP1, Q96G27] here?
Its value is “confidence 3 (active)”.

For NNSLPPYAQGLASPQG [TBP, P20226], which “selected by phage display” value (YAP1 169-207, P46937) is on record?
The value was “confidence 3 (active)”.

For SIAQPSTSSLHSHSSL [TCF7L2, Q9NQB0], which “selected by phage display” value (USP7 53-206, Q93009) is on record?
The value was “confidence 3 (active)”.

SMAPPAYSLYTPEPPP was tested. Which “selected by phage display” value (YAP1 169-207, P46937) did it give?
The value was “confidence 3 (active)”.

Which “selected by phage display” value (USP7 53-206, Q93009) does the source give for SSSAASTSSSSSAVAS [TRIP12, Q14669] here?
Its value is “confidence 2 (active)”.

For GISDGPSVSALTNGFD [PARN, O95453], which “selected by phage display” value (USP7 53-206, Q93009) is on record?
Its value is “confidence 3 (active)”.

Which “selected by phage display” value (VASP 1-114, P50552) does the source give for LVPPALDLSWIWPAPP [C1orf159, Q96HA4] here?
Its value is “confidence 3 (active)”.

How did the “selected by phage display” value (VASP 1-114, P50552) turn out when DFPPPPPDLEQLRLTD [VCL, P18206] was run?
Its value is “confidence 2 (active)”.

Which “selected by phage display” value (USP7 53-206, Q93009) does the source give for SASSSASSSASSSSVV [MEX3B, Q6ZN04] here?
The value was “confidence 4 (active)”.

SARVNPQDGTNTLTRI [EHMT1, Q9H9B1] was tested. Which “selected by phage display” value (WDR5 21-334, P61964) did it give?
Its value is “confidence 2 (active)”.

Which “selected by phage display” value (YAP1 169-207, P46937) does the source give for EYQQVPNSDPPRYEFL [MAGEB18, Q96M61] here?
The value was “confidence 2 (active)”.

SMADFPPPEEAFFSVA [KIAA1522, Q9P206] was tested. Which “selected by phage display” value (VASP 1-114, P50552) did it give?
Its value is “confidence 2 (active)”.

Which “selected by phage display” value (VASP 1-114, P50552) does the source give for GDLQTWFFPPPPAGSV [TEX44, Q53QW1] here?
Its value is “confidence 2 (active)”.

With DFTAPDVWYPGGMVSR [AR, P10275] as the binder, how does the “selected by phage display” value (WDR5 21-334, P61964) read?
Its value is “confidence 2 (active)”.

Which “selected by phage display” value (VASP 1-114, P50552) does the source give for VYSMDDFPPPPPHTVA [SHROOM3, Q8TF72] here?
Its value is “confidence 4 (active)”.

How did the “selected by phage display” value (YAP1 169-207, P46937) turn out when DGKGAKPPEYRNYQIV [MFSD6, Q6ZSS7] was run?
The value was “confidence 3 (active)”.

For SPVFPPPPPEALIPFA [NHSL1, Q5SYE7], which “selected by phage display” value (VASP 1-114, P50552) is on record?
Its value is “confidence 3 (active)”.

For EPPPSYDEAVKMAKPR, which “selected by phage display” value (YAP1 169-207, P46937) is on record?
Its value is “confidence 3 (active)”.

SARSGYVIQGSSDLIA [SVEP1, Q4LDE5] was tested. Which “selected by phage display” value (WDR5 21-334, P61964) did it give?
Its value is “confidence 2 (active)”.

How did the “selected by phage display” value (WDR5 21-334, P61964) turn out when PQNRTSAYSLEHADLG [SIPA1, Q96FS4] was run?
The value was “confidence 2 (active)”.

For QGELLEAPSSSSAPLP [RNF135, Q8IUD6], which “selected by phage display” value (USP7 53-206, Q93009) is on record?
Its value is “confidence 2 (active)”.

With ADTPPPAYLPPEDPMT [SMAD1, Q15797] as the binder, how does the “selected by phage display” value (YAP1 169-207, P46937) read?
The value was “confidence 2 (active)”.

For FPAPPSHWLFGHIQEL [CYP4A11, Q02928], which “selected by phage display” value (VASP 1-114, P50552) is on record?
The value was “confidence 2 (active)”.

FPPPPLPDSAIFLPPS [INPPL1, O15357] was tested. Which “selected by phage display” value (VASP 1-114, P50552) did it give?
Its value is “confidence 3 (active)”.

With LYPPPSHAAEDSLPPY [TMEM59L, Q9UK28] as the binder, how does the “selected by phage display” value (YAP1 169-207, P46937) read?
The value was “confidence 2 (active)”.

SVLPPSYASDRLSGNN [ALKBH5, Q6P6C2] was tested. Which “selected by phage display” value (YAP1 169-207, P46937) did it give?
Its value is “confidence 2 (active)”.

Which “selected by phage display” value (VASP 1-114, P50552) does the source give for DVVLQSFPPLPSAEIL [KIF23, Q02241] here?
The value was “confidence 2 (active)”.

With WPDPPDLPTVDPISSS [MRPL43, Q8N983] as the binder, how does the “selected by phage display” value (VASP 1-114, P50552) read?
Its value is “confidence 4 (active)”.

With ASSAPALETDSSPPPY as the binder, how does the “selected by phage display” value (YAP1 169-207, P46937) read?
Its value is “confidence 2 (active)”.

For IPSEEWPNPPTLQEAG [FAF2, Q96CS3], which “selected by phage display” value (VASP 1-114, P50552) is on record?
The value was “confidence 4 (active)”.

Which “selected by phage display” value (WDR5 21-334, P61964) does the source give for NQAVNFLRMSARVDAV [CHMP1B, Q7LBR1] here?
Its value is “confidence 2 (active)”.

For PVQSPLATAASASTSV [PROSER1, Q86XN7], which “selected by phage display” value (USP7 53-206, Q93009) is on record?
Its value is “confidence 3 (active)”.

How did the “selected by phage display” value (WDR5 21-334, P61964) turn out when WEQDGGRWLPGHAMAM [RRAD, P55042] was run?
Its value is “confidence 2 (active)”.

With AAATAGAPTALPAYPA [TMEM158, Q8WZ71] as the binder, how does the “selected by phage display” value (YAP1 169-207, P46937) read?
The value was “confidence 2 (active)”.

With TDSIHSAHSSHSLSRD [UNC13B, O14795] as the binder, how does the “selected by phage display” value (USP7 53-206, Q93009) read?
Its value is “confidence 2 (active)”.

For APHPYSPQPPPYHELS [DVL2, O14641], which “selected by phage display” value (YAP1 169-207, P46937) is on record?
Its value is “confidence 3 (active)”.

IPTSRSTPYKPIDDRI [SPATA5, Q8NB90] was tested. Which “selected by phage display” value (WDR5 21-334, P61964) did it give?
Its value is “confidence 2 (active)”.
